HP1b binding inh – HP1-beta chromodomain-methylated histone interaction inhibition; AlphaScreen HP1-beta / biotin-H3K9me3 peptide binding; Potency, µM (top dose mostly 114 µM), inactives show at the top dose activity change, negative = inhibition, usual class: inhibitors; hit rate 0.56% among 390,000; AID 540317; note: nearly all actives have a fitted effect of over 70% in size
Target sequence (P83916 whole entry, looked up): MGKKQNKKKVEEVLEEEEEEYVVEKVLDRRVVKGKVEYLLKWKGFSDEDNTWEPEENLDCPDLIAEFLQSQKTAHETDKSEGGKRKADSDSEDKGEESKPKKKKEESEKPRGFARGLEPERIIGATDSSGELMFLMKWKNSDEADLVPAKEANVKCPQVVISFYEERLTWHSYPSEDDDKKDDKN
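Compound inhibition of the preformed complex between 50 nM HP1-beta and 50 nM biotinylated H3K9me3 peptide was read by AlphaScreen. Buffer was PBS pH 7.4 with 0.01% Tween-20. Incubations ran 30 min at room temperature, with 10 ug/mL donor/acceptor beads.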
BAZ2B block – blocks human BAZ2B; hit rate 4.4% among 360,000; AlphaScreen BAZ2B-H3K14Ac peptide displacement; Potency, µM (series often up to 114 µM), for inactives: at the top dose activity change, negative = inhibition, most hits filed as inhibitors; note: % is set by controls: 0 for no effect and ±100 for the full control effect; nearly all actives have a fitted effect of over 60% in size
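AlphaScreen displacement of biotin-H3(5-23)K14Ac peptide (50 nM final) from BAZ2B (50 nM final) in PBS pH 7.4, 0.01% Tween-20; complex preformed 30 min RT, then compounds (top 110 uM) 30 min RT, beads 20 min dark.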
JMJD2A Tudor – inhibitors of human JMJD2A Tudor domain; O75164; Potency, µM (series often up to 114 µM), for the others: at the top dose activity change, negative = inhibition, hits mostly inhibitors; AID 504339; AlphaScreen JMJD2A-Tudor / H3K4me3 peptide binding; hit rate 4.4% among 390,000; note: % is set by controls: 0 for no effect and ±100 for the full control effect; nearly all actives have a fitted effect of over 50% in size
Sfp inh – inhibitors of Bacillus subtilis Sfp phosphopantetheinyl transferase | Q9F4F7 | Biochemical Sfp PPTase activity, qHTS | Potency, µM, for inactives: largest response in the series, negative = inhibition, most hits filed as inhibitors | hit rate 3.5% among 310,000 | AID 1490;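 note: the enzyme is Sfp with the accession as filed and its product quenches rhodamine fluorescence; 0% = enzyme reaction without inhibitor and -100% = no enzyme wells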
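Fluorescence-quenching assay with 15 nM Sfp, 5 uM rhodamine-CoA and 12.5 uM BHQ-2-labelled ybbR peptide in pH 7.6 Hepes/MgCl2 buffer. Enzyme was pre-incubated with compound for 15 min at room temperature. Rate was taken from the 30-min fluorescence change (525/598 nm).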
G9a block – G9a (human) methyltransferase inhibition | Q96KQ7 | G9a H3K9 monomethylation, AlphaScreen, 2 h | Potency, µM (series often up to 102 µM), without a hit: at the top dose activity, negative = inhibition, most hits filed as inhibitors | hit rate 8.8% among 350,000; note: % is set by controls: 0 for no effect and ±100 for the full control effect; nearly all actives have a fitted effect of over 75% in size
Target sequence (Q96KQ7 913-1193 limits assumed): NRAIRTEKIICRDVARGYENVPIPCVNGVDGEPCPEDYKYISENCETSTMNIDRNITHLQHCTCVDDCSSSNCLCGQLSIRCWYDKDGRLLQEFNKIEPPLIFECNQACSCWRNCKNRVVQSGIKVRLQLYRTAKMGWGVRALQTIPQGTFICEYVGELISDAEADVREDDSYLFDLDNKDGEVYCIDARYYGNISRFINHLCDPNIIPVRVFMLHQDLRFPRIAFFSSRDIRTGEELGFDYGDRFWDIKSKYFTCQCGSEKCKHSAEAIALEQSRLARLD
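AlphaScreen read-out: biotin-H3K9 peptide (500 nM) methylation by 20 nM enzyme with 20 uM SAM, 2 h at room temperature after 15 min compound preincubation; anti-monomethyl H3K9 antibody plus donor/acceptor beads, 10 min dark.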
12-LOX inh – ALOX12 (human) lipoxygenase inhibition; Potency, µM (series often up to 108 µM), for the others: top-dose activity change, negative = inhibition, hits mostly inhibitors; hit rate 1.1% among 580,000; purified 12hLO, xylenol orange hydroperoxide absorbance; AID 1671190; P18054; note: % is set by controls: 0 for no effect and ±100 for the full control effect
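Purified human 12hLO (150 nM final) in 25 mM Hepes, 0.01% Triton X-100, pH 7.0 was preincubated 15 min at room temperature with compound. Then 40 uM arachidonic acid was added, 30 min. Hydroperoxide was read by Fe-XO absorbance ratio 573/405 nm.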
* hit, by the source's call; ? = inconclusive; . = not tested or not shown; [ ] = remark or other dose. Sampled rows, rich in hits. Any-hit rate of the full collection: about 8.7%. Calls come from the whole dose curve; as a rule, active = well fitted curve in the direction sought with a large enough effect; inconclusive = small, poorly fitted or top-dose-only effect, or another doubt; inactive = no such curve, though single readings can be large; an effect the other way counts as inactive or inconclusive. Potency is the fitted concentration of half-maximal effect.

SMILES	HP1b binding inh	BAZ2B block	JMJD2A Tudor	Sfp inh	G9a block	12-LOX inh
O=C(/C=C/c1cnc2ccccc2n1)NCc1cccnc1	.	.	.	.	.	-41%
Cc1cccc(-n2cc(CN(C)C(C)c3ccon3)c(-c3cccc(F)c3)n2)c1 (centres undefined)	.	.	.	.	.	-2%
O=C1C2CC=CCC2C(=O)N1c1ncn[nH]1 (centres undefined)	6%	?	-13%	-6%	-28%[59 µM]	-18%
CCOc1ccc(C2Nc3cccc4cccc(c34)N2)cc1OC	50µM*	-39%	?	-26%	10µM*	350%
CCc1ccc(C(=O)c2cn(CC(=O)Nc3ccc(OC)cc3)c3cc4c(cc3c2=O)OCCO4)cc1	22%	1%	-12%	.	1%[59 µM]	-27%
COc1cc(-c2nn3c(Cc4ccccc4)nnc3s2)cc(OC)c1OC	-11%	8%	-13%	?	?	-11%
O=C(C[n+]1ccccc1)N/N=C/c1c(F)cccc1Cl	28%	56µM*	-11%	0%	-4%	3%
Cc1ccc(-c2noc(-c3ccc(Br)cc3)n2)cc1	.	.	.	.	.	19%
CCc1ccc(NC(=O)c2nc(S(C)(=O)=O)ncc2N(Cc2ccccc2)Cc2ccco2)cc1	.	.	.	.	.	-4%
Cc1cc2c(cc1C)CSC(c1c(O)ccc3cc(Br)ccc13)SC2	.	.	.	.	.	0.79µM*
COc1ccc2c(c1)c(C(C(=O)O)N1CCN(C(C)=O)CC1)cn2CCC(=O)O (centres undefined)	.	.	.	.	.	-37%
O=C(NNc1cccc(Cl)n1)Nc1cccc(Cl)c1	40%	4%	-2%	-20%	?	?
Cc1ccc(-c2csc(Nc3ccc(S(N)(=O)=O)cc3)n2)o1	?	45µM*	56µM*	10µM*	4.5µM*	?
CS(=O)(=O)N1CC2(CCN(CC3CC3)CC2)Cc2ccccc21	.	.	.	.	.	0%[6.33 µM]
O=[N+]([O-])c1ccccc1S(=O)(=O)N1CCN(C2CCN(Cc3ccccc3)CC2)CC1	?	-28%	0.71µM*	-2%	-29%	-10%
CN1CCN(Cc2nc3ccccc3c(=O)n2Cc2nc(-c3ccc([N+](=O)[O-])cc3)cs2)CC1	?	-39%	20µM*	-16%	22µM*	45µM*
CN1CCN(CCC(=O)N2c3ccccc3Sc3ccc(Cl)cc32)CC1	-4%	79µM*	?	89µM*	?	?
Cc1nnc(N2CCCC(C(=O)NCCc3ccc(Cl)cc3)C2)c2nn(-c3ccccc3)c(C)c12 (centres undefined)	16%	-38%	-9%	.	-8%[59 µM]	-16%
COc1ccc2c(c1)CC/C(=C\c1ccc(OC)c(Cn3nc(C)cc3C)c1)C2=O	1%	?	89µM*	35µM*	?	0%
Cc1cc(N2CCCC2)ccc1/C=C1/C(=O)N(C)C(=S)N1C	?	1.6µM*	?	-10%	2.5µM*	4%
C=CCn1c(SCC(=O)Nc2sccc2C(N)=O)nc2ccc(Cl)cc2c1=O	30%	-7%	-20%	45µM*	?	0%
COc1ccc(-n2c(COc3cccc(C)c3)n[nH]c2=S)cc1	18%	-2%	?	13%	17%[0.501 µM]	8.9µM*
CCC(NC(=O)CCl)c1ccc(C)cc1 (centres undefined)	-12%	-22%	56µM*	18%	-40%	-15%
Cc1c(NC(=O)/C(C#N)=C/c2ccc(-c3ccc(Cl)cc3)o2)c(=O)n(-c2ccccc2)n1C	-16%	50µM*	?	?	20µM*	?
Cc1nc(C)c(C(=O)NCCn2c(C)cnc2-c2cccnc2)s1	.	.	.	.	.	40%
Cc1cc(C)c2ccc(C)[n+]([O-])c2c1O	8%	?	-16%	-18%	13µM*	0%
COCCNC(=O)[C@@H]1C[C@H](Oc2cccnc2)CN1C(=O)c1ccccn1	.	.	.	.	.	4%
Cc1cc(C)c(S(=O)(=O)Nc2cccc(-c3cn4ccccc4n3)c2)c(C)c1	45%	-28%	5µM*	.	-36%[59 µM]	-11%
CCOc1ccc(NS(=O)(=O)c2ccc(OCC)c3ncccc23)cc1	6%	-7%	-11%	-3%	6%	8%

Bioassay records as filed in PubChem.
